Reference: PubChem BioAssay AID1159580 (chemical genetic matrix, 2015)
Values joined by “and” are separate entries in the source; they are usually repeats but may differ in a detail not shown here. Identical values can stand only once. Screen size: about 5,500 compounds; about 2,000 (36%) were called active. Not shown: some 18% with an inconclusive outcome. Cut-off read from the data, not from the text of the source: active = normalized growth mostly below about 0.91 (no sharp cut-off); inconclusive = no clear call, values can overlap the other calls; inactive = mostly above about 0.92. Some of the results follow.

Test: chemical genetic growth profiling, strain panel (AID 1159580);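 note: tested at 20 µM; growth read once vehicle control cultures reached saturation at 30 °C; 1 = growth at the plate median or of vehicle wells; lower values mean less growth of the strain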
Settings: growth OD

Measured: normalized growth

Cc1cc(C(C)(C)C)cc(C)c1CC1=NCCN1
inactive: S. cerevisiae deletion strains, locus YJR075W, strain HOC1, active compounds read low 1.02 | S. cerevisiae deletion strains, locus YKL009W, strain mrt4, active compounds read low 1.03 | S. cerevisiae deletion strains, locus YKL068W, active compounds read low 1 | S. cerevisiae deletion strains, locus YKL085W, strain MDH1 (second series), active compounds read low 1.02 | S. cerevisiae deletion strains, locus YKL085W, strain MDH1, active compounds read low 1.02 | S. cerevisiae deletion strains, locus YKL160W, strain elf1, active compounds read low 1.01 | S. cerevisiae deletion strains, locus YKL190W, strain CNB1, active compounds read low 1.02 | S. cerevisiae deletion strains, locus YKR001C, strain vps1, active compounds read low 0.99 | S. cerevisiae deletion strains, locus YKR026C, strain gcn3, active compounds read low 1.01 | S. cerevisiae deletion strains, locus YKR091W, strain srl3, active compounds read low 0.996 | S. cerevisiae deletion strains, locus YLL001W, strain dnm1, active compounds read low 1.03 | S. cerevisiae deletion strains, locus YLL026W, active compounds read low 0.995 | S. cerevisiae deletion strains, locus YLL041C, strain sdh2, active compounds read low 1 | S. cerevisiae deletion strains, locus YLR027C, strain aat2, active compounds read low 1.01 | S. cerevisiae deletion strains, locus YLR039C, strain RIC1, active compounds read low 0.992 | S. cerevisiae deletion strains, locus YLR058C, strain SHM2, active compounds read low 1.02 | S. cerevisiae deletion strains, locus YLR102C, strain apc9, active compounds read low 0.996 | S. cerevisiae deletion strains, locus YLR113W, strain HOG1, active compounds read low 0.997 | S. cerevisiae deletion strains, locus YLR221C, strain rsa3, active compounds read low 0.969 | S. cerevisiae deletion strains, locus YLR258W, strain gsy2, active compounds read low 1 | S. cerevisiae deletion strains, locus YLR262C, strain YPT6 (second series), active compounds read low 1.03 | S. cerevisiae deletion strains, locus YLR262C, strain YPT6, active compounds read low 1.06 | S. cerevisiae deletion strains, locus YLR268W, strain sec22, active compounds read low 0.983 | S. cerevisiae deletion strains, locus YLR320W, strain mms22, active compounds read low 0.99 | S. cerevisiae deletion strains, locus YLR330W, strain CHS5, active compounds read low 1.01 | S. cerevisiae deletion strains, locus YLR342W, strain FKS1 (second series), active compounds read low 0.99 | S. cerevisiae deletion strains, locus YLR342W, strain FKS1, active compounds read low 1 | S. cerevisiae deletion strains, locus YLR357W, strain rsc2, active compounds read low 1 | S. cerevisiae deletion strains, locus YLR370C, strain arc18, active compounds read low 1.01 | S. cerevisiae deletion strains, locus YLR371W, strain rom2, active compounds read low 1 | S. cerevisiae deletion strains, locus YLR384C, strain iki3, active compounds read low 1 | S. cerevisiae deletion strains, locus YLR418C, strain cdc73, active compounds read low 0.995 | S. cerevisiae deletion strains, locus YML016C, strain PPZ1, active compounds read low 1.01 | S. cerevisiae deletion strains, locus YML032C, strain rad52, active compounds read low 0.994 | S. cerevisiae deletion strains, locus YML120C, strain ndi1, active compounds read low 1.01 | S. cerevisiae deletion strains, locus YML124C, strain tub3, active compounds read low 0.996 | S. cerevisiae deletion strains, locus YMR058W, strain fet3, active compounds read low 1.01 | S. cerevisiae deletion strains, locus YMR078C, strain ctf18, active compounds read low 0.991 | S. cerevisiae deletion strains, locus YMR125W, strain sto1, active compounds read low 0.981 | S. cerevisiae deletion strains, locus YMR129W, active compounds read low 1 | S. cerevisiae deletion strains, locus YMR205C, strain PFK2, active compounds read low 1.02 | S. cerevisiae deletion strains, locus YMR223W, strain ubp8, active compounds read low 1 | S. cerevisiae deletion strains, locus YMR231W, strain pep5, active compounds read low 1 | S. cerevisiae deletion strains, locus YMR263W, strain SAP30, active compounds read low 1.02 | S. cerevisiae deletion strains, locus YMR307W, strain GAS1, active compounds read low 1.02 and 0.994 | S. cerevisiae deletion strains, locus YNL067W, strain RPL9B, active compounds read low 1.02 | S. cerevisiae deletion strains, locus YNL071W, strain lat1, active compounds read low 0.998 | S. cerevisiae deletion strains, locus YNL128W, strain TEP1, active compounds read low 1.03 and 0.994 | S. cerevisiae deletion strains, locus YNL153C, strain GIM3, active compounds read low 1 and 0.97 | S. cerevisiae deletion strains, locus YNL175C, strain NOP13, active compounds read low 1.02 | S. cerevisiae deletion strains, locus YNL183C, strain NPR1, active compounds read low 0.96 | S. cerevisiae deletion strains, locus YNL197C, strain WHI3, active compounds read low 1.01 | S. cerevisiae deletion strains, locus YNL209W, strain ssb2, active compounds read low 0.998 | S. cerevisiae deletion strains, locus YNL224C, strain SQS1, active compounds read low 0.987 | S. cerevisiae deletion strains, locus YNL233W, strain BNI4, active compounds read low 1.02 | S. cerevisiae deletion strains, locus YNL248C, strain rpa49, active compounds read low 0.948 | S. cerevisiae deletion strains, locus YNL250W, strain rad50, active compounds read low 1.01 | S. cerevisiae deletion strains, locus YNL271C, strain bni1, active compounds read low 0.986 | S. cerevisiae deletion strains, locus YNL298W, strain CLA4, active compounds read low 0.992 | S. cerevisiae deletion strains, locus YNL307C, strain MCK1, active compounds read low 1.01 | S. cerevisiae deletion strains, locus YNL322C, strain KRE1 (second series), active compounds read low 1.01 | S. cerevisiae deletion strains, locus YNL322C, strain KRE1, active compounds read low 1.02 | S. cerevisiae deletion strains, locus YNR049C, strain mso1, active compounds read low 0.998 | S. cerevisiae deletion strains, locus YNR052C, strain pop2, active compounds read low 0.997 | S. cerevisiae deletion strains, locus YOL006C, strain TOP1, active compounds read low 0.984 | S. cerevisiae deletion strains, locus YOL012C, strain htz1 1.06 | S. cerevisiae deletion strains, locus YOL147C, strain pex11, active compounds read low 0.998 | S. cerevisiae deletion strains, locus YOR001W, strain rrp6, active compounds read low 1.02 | S. cerevisiae deletion strains, locus YOR061W, strain CKA2, active compounds read low 1.01 | S. cerevisiae deletion strains, locus YOR069W, strain VPS5, active compounds read low 1.02 | S. cerevisiae deletion strains, locus YOR070C, strain gyp1, active compounds read low 0.992 | S. cerevisiae deletion strains, locus YOR080W, strain dia2, active compounds read low 1.01 | S. cerevisiae deletion strains, locus YOR083W, strain WHI5 (second series), active compounds read low 0.992 | S. cerevisiae deletion strains, locus YOR083W, strain WHI5, active compounds read low 0.99 | S. cerevisiae deletion strains, locus YOR106W, strain vam3, active compounds read low 1.03 | S. cerevisiae deletion strains, locus YOR136W, strain idh2, active compounds read low 0.997 | S. cerevisiae deletion strains, locus YOR144C, strain elg1, active compounds read low 1 | S. cerevisiae deletion strains, locus YOR184W, strain ser1, active compounds read low 1 | S. cerevisiae deletion strains, locus YOR231W, strain MKK1, active compounds read low 1 | S. cerevisiae deletion strains, locus YOR265W, strain rbl2, active compounds read low 1 | S. cerevisiae deletion strains, locus YOR270C, strain vph1, active compounds read low 1 | S. cerevisiae deletion strains, locus YOR290C, strain snf2, active compounds read low 0.975 | S. cerevisiae deletion strains, locus YOR316C, strain cot1, active compounds read low 0.997 | S. cerevisiae deletion strains, locus YPL051W, strain arl3, active compounds read low 1.01 | S. cerevisiae deletion strains, locus YPL055C, strain LGE1, active compounds read low 1.04 | S. cerevisiae deletion strains, locus YPL078C, strain atp4, active compounds read low 1.03 | S. cerevisiae deletion strains, locus YPL106C, strain sse1, active compounds read low 0.996 | S. cerevisiae deletion strains, locus YPL240C, strain hsp82, active compounds read low 0.991 | S. cerevisiae deletion strains, locus YPL241C, strain CIN2, active compounds read low 1.01 and 1 | S. cerevisiae deletion strains, locus YPL256C, strain CLN2, active compounds read low 0.949 | S. cerevisiae deletion strains, locus YPR119W, strain clb2, active compounds read low 0.995 | S. cerevisiae deletion strains, locus YPR141C, strain kar3, active compounds read low 1.01 | S. cerevisiae deletion strains, locus YPR163C, strain tif3, active compounds read low 1 | S. cerevisiae deletion strains, locus YPR167C, strain met16, active compounds read low 0.997 | S. cerevisiae deletion strains, strain wtn01, active compounds read low 0.994 | S. cerevisiae strains, strain wild type, active compounds read low 1.01
